Shown are actives, neighbours in structure and some others; about 8% of the full set was active somewhere.
HCMV inh = qHTS Assay for inhibitors of the human cytomegalovirus (HCMV); HFF cells, HCMV-luciferase reporter, 72 h; active compounds read low; activity change, negative = inhibition, % at 57.5 µM; 4.5% of 410,000 active; AID 1259415, 2018; in the data active = activity change below about -60%; inconclusive = no clear call, values can overlap the other calls; inactive = above about -39%
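Human foreskin fibroblasts infected with luciferase-reporter HCMV at MOI 1 PFU/cell, compounds at two doses. Luciferase measured 72 h post infection; normalized to buffer-only basal and Salinomycin (10uM) controls.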
Marburg entry inh = qHTS for inhibitors of binding or entry into cells for Marburg Virus; 1.8% of 300,000 active; AID 540276, 2011; Potency, µM (highest dose often 37.8 µM), most hits filed as inhibitors; Marburg virus pseudotyped entry inhibition, cell reporter; calls by dose curve; tested in HEK293 cells
FMDV antiviral = High Throughput Screening for Foot and Mouth Disease Virus Antivirals | FMDV antiviral cell-based qHTS | Potency, µM (doses to about 57.9 µM), usual class: inhibitors | 1.2% of 410,000 active; calls by dose curve; tested in HEK293T cells; also: read-out not given here; nearly all actives have a fitted effect of over 45% in size
HCV inhibitor = qHTS Assay for Inhibitors of Hepatitis C Virus (HCV); Potency, µM (titrated, usually from 41.8 µM), hits mostly inhibitors; AID 651820, 2012; Huh7.5.1 HCVcc-Cre infection, luciferase reporter, 44 h; 3.4% of 340,000 active; active = well fitted inhibition curve with a large enough effect; inconclusive = small, poorly fitted or top-dose-only effect, or another doubt; inactive = no such curve, though single readings can be large or run the other way
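Reporter virus HCVcc-Cre (~0.5 moi) infects cells exposed to compound; seeding density 1,000 cells/well with 4 h settling beforehand. Luminescence, 15 sec read, taken 44 h post-infection following a 15 min RT substrate incubation.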
LASV entry inh = qHTS for Inhibitors of binding or entry into cells for Lassa Virus; Lassa virus pseudotype entry inhibition, cell reporter; Potency, µM (doses to about 37.9 µM), usual class: inhibitors; 1.2% of 300,000 active; calls by dose curve; tested in HEK293 cells; also: nearly all actives have a fitted effect of over 50% in size
SARS PLP yeast = qHTS of Yeast-based Assay for SARS-CoV PLP | S. cerevisiae expressing SARS-CoV PLpro, growth rescue | Potency, µM (doses to about 32.9 µM), hits mostly activators | 0.19% of 330,000 active; calls by dose curve; also: nearly all actives have a fitted effect of over 55% in size
Numbers stand for hits; . = inactive; ? = inconclusive; / = not tested or not shown; ! = a repeat was not active; [ ] = another dose, or the depositor's remark.

SMILES	HCMV inh	Marburg entry inh	FMDV antiviral	HCV inhibitor	LASV entry inh	SARS PLP yeast
C[N+](C)(C)CC/C=C1/c2ccccc2CSc2ccccc21	.	.	.	.	.	.
O=C(Nc1cccc(S(=O)(=O)C(F)F)c1)c1ccc(Cl)c(S(=O)(=O)N2CCOCC2)c1	?	10µM!	40µM	13µM	?	.
CCCCOc1cccc(C2c3c(-c4cc(C)ccc4O)n[nH]c3C(=O)N2CCOC)c1 (centres undefined)	.	?	.	/	?	/
Cc1cccc(NC(=O)CSCC(=O)Nc2cccc(S(=O)(=O)N3CCCCCC3)c2)c1	.	.	.	.	.	.
CCC[C@@H]1[C@@H]2C(=O)N(c3ccccc3OC)C(=O)[C@H]2ON1c1ccccc1	/	.	/	/	/	/
O=C(CN1C(=O)COc2ccc(S(=O)(=O)N3CCCC3)cc21)NCCc1ccc(Cl)cc1	-73	/	.	/	.	/
CC(NCC(O)COCCC12CC3CC(CC(C3)C1)C2)c1ccccc1 (centres undefined)	-98.4	11.6µM	31.6µM	7.94µM	?	.
COC(=O)c1ccc(-n2c(C)cc(C(=O)CCl)c2C)cc1	-84	/	32µM	6.3µM	/	.
CC1CCCN(c2ccc(C(=O)N3CCC4(CC3)OCCO4)cc2[N+](=O)[O-])C1 (centres undefined)	.	?	.	.	.	.
CCOC(=O)N1CCc2c(sc(NCc3ccc(N(C)C)cc3)c2C(=O)Nc2ccc(OC)cc2)C1	-65	/	.	/	?	/
Cc1cc(C)c2nc(NNC(=O)c3ccc(S(=O)(=O)N4CC(C)CC(C)C4)cc3)sc2c1 (centres undefined)	-98	15µM	.	7.1µM	?	?
COc1ccc(N2CC(NC(=O)COc3ccc(F)cc3)CC2=O)cc1OC (centres undefined)	.	/	.	/	.	/
CCCc1c(-c2cccc(Cl)c2)ncn1Cc1ccccc1OC	.	/	?	/	/	/
Cc1nc2ccc3nc(NC(=O)C4COc5ccccc5O4)sc3c2s1 (centres undefined)	.	/	.	.	/	.
CC(=O)c1c(C)[nH]c(C(=O)OCC(=O)Nc2ccc(Cl)cc2[N+](=O)[O-])c1C	?	6.3µM	?	?	.	.
Cc1ccc(S(=O)(=O)N2CCC(=O)N(CCOC(=O)NCc3ccccc3)CC2)cc1	.	.	.	.[8.37 µM]	.	.
Oc1ccc(-c2csc(Nc3ccc4c(c3)OCO4)n2)c(O)c1	.	/	.	?	/	/
CCc1ccc(C(=O)COC(=O)C(Cc2c[nH]c3ccccc23)NC(=O)c2ccc(CC)cc2)cc1 (centres undefined)	?	/	.	/	?	/
CCOc1ccc(CN2CCN(C(=O)c3ccccc3)CC2)cc1	.	?	?	11µM	.	.
O=C(NN=Cc1ccc(N2CCOCC2)s1)c1ccc([N+](=O)[O-])cc1	.	/	?	22µM	/	.
COc1ccc(CC2(CO)CCN(CC3=Cc4cc(Cl)ccc4OC3)CC2)cc1	?	?	?	4.5µM	?	.
O=C(NCc1cccs1)c1ccc(Cn2c(SCc3ccc(F)cc3)nc3cccnc32)cc1	-63.0	/	.	/	.	/
COc1ccc(-c2cc3nc(C)cc(-c4ccc(OC)cc4)n3n2)cc1	.	/	.	10µM	/	.
Cc1cnc(NC(=O)C2COc3ccccc3O2)s1 (centres undefined)	?	7.9µM	.	.	?	.
CCc1cc2c(cc3c(=O)n(CC(=O)N4CCN(c5ccccn5)CC4)nc(CC)n32)s1	.	?	/	7.9µM	.	.
SMILES	HCMV inh	Marburg entry inh	FMDV antiviral	HCV inhibitor	LASV entry inh	SARS PLP yeast
COc1cccc(-c2ccc3ncnc(NCc4cccc(F)c4)c3c2)c1	/	/	/	/	/	8.91µM
Cc1c(C(=O)O)oc2ccc(S(=O)(=O)N3CCCC3)cc12	.	/	.	.	/	.
CC(=O)Nc1ncnc2c1c(-c1ccc(Cl)cc1)nn2C(C)(C)C	.	/	.	.	/	.
O=C1c2cccc(OCC(=O)N3CCCc4ccccc43)c2CCN1Cc1ccc(Br)cc1	?	?	?	?	21µM	.
Cc1nc2cc(NC(=O)[C@@H]3C[C@@H](Sc4ccccn4)CN3Cc3ccc4c(c3)OCCO4)ccc2s1	/	/	.	/	/	/
CCOc1ccc(-n2c(SCC(=O)N3CCc4ccccc43)nc3c([nH]c4ccccc43)c2=O)cc1	.	/	.	/	.	/

Screening data deposited in PubChem by National Center for Advancing Translational Sciences (NCATS).
